Laboratory results reported in PubChem BioAssay (NCATS).
Records with an inconclusive call do not appear. Calls of active or inactive are those of the source. Calls follow the shape of the dose curve; as a rule, active = well fitted curve in the direction sought with a large enough effect; inconclusive = small, poorly fitted or top-dose-only effect, or another doubt; inactive = no such curve, though single readings can be large; an effect the other way counts as inactive or inconclusive.

Legend:
HEK293T [1] = assay: qHTS assay to identify novel small-molecules to repurpose for Merkel cell carcinoma treatment (AID 1296009); settings: MCC and control cell lines, CellTiter-Glo viability, 72 h; at 44.8 µM (top of the series) unless noted; also: nearly all actives have a fitted effect of over 60% in size
Method in brief: (§1)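 Luminescence from CellTiter-Glo, read 10 min after addition at room temperature, reported viability following a 72 hr, 37 degree celsius treatment with NPC or MIPE compounds in titration; values normalized to plate controls.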

MCC-13 = assay: as above; settings: MCC and control cell lines, CellTiter-Glo viability, 72 h; series mostly up to 46 µM
Method in brief: as §1

MCC-26 = assay: as above; settings: MCC and control cell lines, CellTiter-Glo viability, 72 h; series mostly up to 46 µM
Method in brief: as §1

MKL-1 = assay: as above; settings: MCC and control cell lines, CellTiter-Glo viability, 72 h; series mostly up to 46 µM
Method in brief: as §1

MKL-2 = assay: as above; settings: MCC and control cell lines, CellTiter-Glo viability, 72 h; series mostly up to 46 µM
Method in brief: as §1

NIH3T3 = assay: as above; settings: MCC and control cell lines, CellTiter-Glo viability, 72 h; at 44.8 µM (top of the series) unless noted
Method in brief: as §1

UISO = assay: as above; settings: MCC and control cell lines, CellTiter-Glo viability, 72 h; series mostly up to 46 µM
Method in brief: as §1

WaGa = assay: as above; settings: MCC and control cell lines, CellTiter-Glo viability, 72 h; series mostly up to 46 µM
Method in brief: as §1

C33A = assay: Primary qHTS to identify gynecologic anti-cancer compounds using libraries of approved drugs and bioactive compounds (AID 1345084); settings: Gynecologic cancer cell panel viability, ATPlite luminescence, 48 h; series mostly up to 57.5 µM; also: nearly all actives have a fitted effect of over 55% in size
Method in brief: (§2)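 Cell viability after 48 h drug treatment, ATPlite luminescence readout; five doses.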

CAOV3 = assay: as above; settings: Gynecologic cancer cell panel viability, ATPlite luminescence, 48 h; series mostly up to 57.5 µM
Method in brief: as §2

CASKI = assay: as above; settings: Gynecologic cancer cell panel viability, ATPlite luminescence, 48 h; series mostly up to 57.5 µM
Method in brief: as §2

Es-2 = assay: as above; settings: Gynecologic cancer cell panel viability, ATPlite luminescence, 48 h; series mostly up to 57.5 µM
Method in brief: as §2

HeLa = assay: as above; settings: Gynecologic cancer cell panel viability, ATPlite luminescence, 48 h; series mostly up to 57.5 µM
Method in brief: as §2

Hek293T [2] = assay: as above; settings: Gynecologic cancer cell panel viability, ATPlite luminescence, 48 h, control line for the selectivity index; series mostly up to 57.5 µM
Method in brief: as §2

JEG-3 = assay: as above; settings: Gynecologic cancer cell panel viability, ATPlite luminescence, 48 h; series mostly up to 57.5 µM
Method in brief: as §2

OV90 = assay: as above; settings: Gynecologic cancer cell panel viability, ATPlite luminescence, 48 h; series mostly up to 57.5 µM
Method in brief: as §2

PA-1 = assay: as above; settings: Gynecologic cancer cell panel viability, ATPlite luminescence, 48 h; series mostly up to 57.5 µM
Method in brief: as §2

SKOV3 = assay: as above; settings: Gynecologic cancer cell panel viability, ATPlite luminescence, 48 h; series mostly up to 57.5 µM
Method in brief: as §2

Tov-21-G = assay: as above; settings: Gynecologic cancer cell panel viability, ATPlite luminescence, 48 h; series mostly up to 57.5 µM
Method in brief: as §2

Tov112D = assay: as above; settings: Gynecologic cancer cell panel viability, ATPlite luminescence, 48 h; series mostly up to 57.5 µM
Method in brief: as §2

Measured: Potency

OC[C@]1(O)OC[C@@H](O)[C@H](O)[C@@H]1O
inactive: all assays above

COc1cc(/C=C/C(N)=O)cc(OC)c1OC
inactive: all assays above

CC(=O)c1ccc(O)c(C(N)=O)c1
inactive: all assays above

COc1ccc(/C(C)=C/C(=O)O)c(OC)c1
inactive: all assays above

Nc1ncnc2c1ncn2Cc1c(F)cccc1Cl
not listed: CAOV3
inactive: all other assays above

CCS(=O)(=O)c1ccc(OC)c(C(=O)OC)c1
not listed: CAOV3
inactive: all other assays above

Cc1ccc(C(C)OC(=O)C2(C)CCC(C(=O)O)C2(C)C)cc1 (centres undefined)
inactive: all assays above

Cc1[nH]cnc1-c1ccc(Cl)cc1
inactive: all assays above

Nc1ccc(C(=O)N2CC3CC(CN(Cc4ccccc4)C3)C2)cc1
not listed: OV90
inactive: all other assays above

CC(=O)OCC(=O)[C@@]1(O)[C@H](OC(C)=O)C[C@H]2[C@@H]3CCC4=CC(=O)C=C[C@]4(C)[C@@]3(F)[C@@H](O)C[C@@]21C
not listed: CAOV3
inactive: all other assays above

CC(CCc1ccc2c(c1)OCO2)NN (centres undefined)
not listed: SKOV3
inactive: all other assays above

O=C(Nc1ccc(S(=O)(=O)N2CCOCC2)cc1)c1cc(Cl)ccc1NS(=O)(=O)c1ccc(Cl)s1
not listed: C33A | PA-1
inactive: all other assays above

COC(=O)/C=C(/C)N
inactive: all assays above

O=C1NC(c2ccccc2)(c2ccccc2)C(=O)N1COP(=O)(O)O
inactive: all assays above

COC(=O)/C=C\C(=O)OC
inactive: all assays above

O=C(O)C(=O)Nc1cccc(-c2nn[nH]n2)c1
inactive: all assays above

O=C(O)/C=C(\CC(=O)O)C(=O)O
inactive: all assays above

CC(CC(C#N)(c1ccccc1)C(C)C)N(C)C (centres undefined)
inactive: all assays above

CCN(CC)CC(=O)Oc1ccc(NC(C)=O)cc1
not listed: CAOV3
inactive: all other assays above

Cc1cc(O)c(C)c(C)c1O
not listed: UISO
inactive: all other assays above

COC(=O)CCCCC(CCSS/C(CCO)=C(\C)N(C=O)Cc1cnc(C)nc1N)SC(C)=O (centres undefined)
inactive: all assays above

CC(C)NC(=O)c1ccc(C=O)cc1
not listed: NIH3T3
inactive: all other assays above

O=C(CO)[C@@H](O)[C@H](O)[C@@H](O)CO
not listed: SKOV3
inactive: all other assays above

CCOC(=O)C(O)c1ccccc1 (centres undefined)
not listed: NIH3T3
inactive: all other assays above

O=C(O)Cn1c(=O)n(Cc2ccc(Br)cc2F)c(=O)c2ccc(Cl)cc21
inactive: all assays above

CCOC(=O)O[C@]1(C(=O)OCCl)CC[C@H]2[C@@H]3CCC4=CC(=O)C=C[C@]4(C)[C@H]3[C@@H](O)C[C@@]21C
not listed: CAOV3 | SKOV3
inactive: all other assays above

CN1N=C(C(N)=O)CCC1=O
not listed: PA-1 | SKOV3
inactive: all other assays above

CN1CCN(N)CC1
inactive: all assays above

Nc1c[n+](N2CCOCC2)no1
inactive: all assays above
